Experimental data from PubChem BioAssay AID1159580 (chemical genetic matrix, 2015).
Hit rate of the full screen: of about 5,500 compounds, about 2,000 (36%) were called active. Not shown: some 18% with an inconclusive outcome. No stated cut-off is given here; in the data, active means normalized growth mostly below about 0.91 (no sharp cut-off); inconclusive means no clear call, values can overlap the other calls; inactive means mostly above about 0.92. The list shows a part of the results.

Assay: chemical genetic growth profiling, strain panel (AID 1159580);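 further: tested at 20 µM; growth read once vehicle control cultures reached saturation at 30 °C; 1 = growth at the plate median or of vehicle wells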
Conditions: growth OD

Measured: normalized growth

COc1ccc(-c2c(O)c3c(OC)c4c(cc3oc2=O)OC(C)(C)C=C4)cc1
inactive: S. cerevisiae deletion strains, locus YJL187C, strain SWE1, stronger effect = lower value 0.952 | S. cerevisiae deletion strains, locus YJR066W, strain TOR1, stronger effect = lower value 0.934 | S. cerevisiae deletion strains, locus YKL009W, strain mrt4, stronger effect = lower value 0.935 | S. cerevisiae deletion strains, locus YKL068W, stronger effect = lower value 0.969 | S. cerevisiae deletion strains, locus YKL085W, strain MDH1 (second series), stronger effect = lower value 0.97 | S. cerevisiae deletion strains, locus YKL085W, strain MDH1, stronger effect = lower value 0.97 | S. cerevisiae deletion strains, locus YKL160W, strain elf1, stronger effect = lower value 0.936 | S. cerevisiae deletion strains, locus YKR001C, strain vps1, stronger effect = lower value 0.97 | S. cerevisiae deletion strains, locus YKR026C, strain gcn3, stronger effect = lower value 0.947 | S. cerevisiae deletion strains, locus YKR091W, strain srl3, stronger effect = lower value 0.954 | S. cerevisiae deletion strains, locus YLL001W, strain dnm1, stronger effect = lower value 0.968 | S. cerevisiae deletion strains, locus YLL026W, stronger effect = lower value 0.959 | S. cerevisiae deletion strains, locus YLL041C, strain sdh2, stronger effect = lower value 0.942 | S. cerevisiae deletion strains, locus YLR027C, strain aat2, stronger effect = lower value 0.965 | S. cerevisiae deletion strains, locus YLR039C, strain RIC1, stronger effect = lower value 1.01 | S. cerevisiae deletion strains, locus YLR058C, strain SHM2, stronger effect = lower value 0.949 | S. cerevisiae deletion strains, locus YLR102C, strain apc9, stronger effect = lower value 0.958 | S. cerevisiae deletion strains, locus YLR113W, strain HOG1, stronger effect = lower value 0.907 | S. cerevisiae deletion strains, locus YLR221C, strain rsa3, stronger effect = lower value 0.962 | S. cerevisiae deletion strains, locus YLR258W, strain gsy2, stronger effect = lower value 0.962 | S. cerevisiae deletion strains, locus YLR262C, strain YPT6 (second series), stronger effect = lower value 0.885 | S. cerevisiae deletion strains, locus YLR262C, strain YPT6, stronger effect = lower value 0.987 | S. cerevisiae deletion strains, locus YLR268W, strain sec22, stronger effect = lower value 0.91 | S. cerevisiae deletion strains, locus YLR320W, strain mms22, stronger effect = lower value 0.921 | S. cerevisiae deletion strains, locus YLR330W, strain CHS5, stronger effect = lower value 0.96 | S. cerevisiae deletion strains, locus YLR342W, strain FKS1, stronger effect = lower value 0.939 | S. cerevisiae deletion strains, locus YLR357W, strain rsc2, stronger effect = lower value 1 | S. cerevisiae deletion strains, locus YLR370C, strain arc18, stronger effect = lower value 0.95 | S. cerevisiae deletion strains, locus YLR371W, strain rom2, stronger effect = lower value 0.98 | S. cerevisiae deletion strains, locus YLR384C, strain iki3, stronger effect = lower value 0.954 | S. cerevisiae deletion strains, locus YML016C, strain PPZ1, stronger effect = lower value 0.958 | S. cerevisiae deletion strains, locus YML120C, strain ndi1, stronger effect = lower value 0.964 | S. cerevisiae deletion strains, locus YML124C, strain tub3, stronger effect = lower value 0.96 | S. cerevisiae deletion strains, locus YMR058W, strain fet3, stronger effect = lower value 0.961 | S. cerevisiae deletion strains, locus YMR078C, strain ctf18, stronger effect = lower value 0.942 | S. cerevisiae deletion strains, locus YMR125W, strain sto1, stronger effect = lower value 0.971 | S. cerevisiae deletion strains, locus YMR129W, stronger effect = lower value 0.95 | S. cerevisiae deletion strains, locus YMR205C, strain PFK2, stronger effect = lower value 0.909 | S. cerevisiae deletion strains, locus YMR223W, strain ubp8, stronger effect = lower value 0.928 | S. cerevisiae deletion strains, locus YMR231W, strain pep5, stronger effect = lower value 0.95 | S. cerevisiae deletion strains, locus YMR307W, strain GAS1, stronger effect = lower value 1.1 | S. cerevisiae deletion strains, locus YNL067W, strain RPL9B, stronger effect = lower value 0.967 | S. cerevisiae deletion strains, locus YNL071W, strain lat1, stronger effect = lower value 0.922 | S. cerevisiae deletion strains, locus YNL128W, strain TEP1, stronger effect = lower value 0.997 | S. cerevisiae deletion strains, locus YNL183C, strain NPR1, stronger effect = lower value 0.911 | S. cerevisiae deletion strains, locus YNL209W, strain ssb2, stronger effect = lower value 0.959 | S. cerevisiae deletion strains, locus YNL233W, strain BNI4, stronger effect = lower value 0.965 | S. cerevisiae deletion strains, locus YNL248C, strain rpa49, stronger effect = lower value 0.967 | S. cerevisiae deletion strains, locus YNL250W, strain rad50, stronger effect = lower value 0.913 | S. cerevisiae deletion strains, locus YNL271C, strain bni1, stronger effect = lower value 1 | S. cerevisiae deletion strains, locus YNL298W, strain CLA4, stronger effect = lower value 0.962 | S. cerevisiae deletion strains, locus YNL322C, strain KRE1 (second series), stronger effect = lower value 0.961 | S. cerevisiae deletion strains, locus YNL322C, strain KRE1, stronger effect = lower value 0.949 | S. cerevisiae deletion strains, locus YNR049C, strain mso1, stronger effect = lower value 0.965 | S. cerevisiae deletion strains, locus YNR052C, strain pop2, stronger effect = lower value 0.946 | S. cerevisiae deletion strains, locus YOL012C, strain htz1 0.954 | S. cerevisiae deletion strains, locus YOR001W, strain rrp6, stronger effect = lower value 0.969 | S. cerevisiae deletion strains, locus YOR061W, strain CKA2, stronger effect = lower value 0.952 | S. cerevisiae deletion strains, locus YOR069W, strain VPS5, stronger effect = lower value 0.952 | S. cerevisiae deletion strains, locus YOR070C, strain gyp1, stronger effect = lower value 0.94 | S. cerevisiae deletion strains, locus YOR080W, strain dia2, stronger effect = lower value 0.971 | S. cerevisiae deletion strains, locus YOR083W, strain WHI5, stronger effect = lower value 0.953 | S. cerevisiae deletion strains, locus YOR106W, strain vam3, stronger effect = lower value 0.971 | S. cerevisiae deletion strains, locus YOR136W, strain idh2, stronger effect = lower value 0.959 | S. cerevisiae deletion strains, locus YOR144C, strain elg1, stronger effect = lower value 0.942 | S. cerevisiae deletion strains, locus YOR184W, strain ser1, stronger effect = lower value 0.971 | S. cerevisiae deletion strains, locus YOR231W, strain MKK1, stronger effect = lower value 0.969 | S. cerevisiae deletion strains, locus YOR265W, strain rbl2, stronger effect = lower value 0.937 | S. cerevisiae deletion strains, locus YOR270C, strain vph1, stronger effect = lower value 0.923 | S. cerevisiae deletion strains, locus YOR290C, strain snf2, stronger effect = lower value 0.938 | S. cerevisiae deletion strains, locus YPL051W, strain arl3, stronger effect = lower value 0.951 | S. cerevisiae deletion strains, locus YPL078C, strain atp4, stronger effect = lower value 0.967 | S. cerevisiae deletion strains, locus YPL106C, strain sse1, stronger effect = lower value 1.01 | S. cerevisiae deletion strains, locus YPL240C, strain hsp82, stronger effect = lower value 0.95 | S. cerevisiae deletion strains, locus YPL241C, strain CIN2, stronger effect = lower value 0.938 | S. cerevisiae deletion strains, locus YPL256C, strain CLN2, stronger effect = lower value 0.933 | S. cerevisiae deletion strains, locus YPR141C, strain kar3, stronger effect = lower value 0.958 | S. cerevisiae deletion strains, locus YPR167C, strain met16, stronger effect = lower value 0.94 | S. cerevisiae deletion strains, strain wtn01, stronger effect = lower value 0.958 | S. cerevisiae strains, strain wild type, stronger effect = lower value 0.993
active: S. cerevisiae deletion strains, locus YLR418C, strain cdc73, stronger effect = lower value 0.833 | S. cerevisiae deletion strains, locus YML032C, strain rad52, stronger effect = lower value 0.901 | S. cerevisiae deletion strains, locus YNL307C, strain MCK1, stronger effect = lower value 0.84 | S. cerevisiae deletion strains, locus YOL147C, strain pex11, stronger effect = lower value 0.928 | S. cerevisiae deletion strains, locus YOR316C, strain cot1, stronger effect = lower value 0.916 | S. cerevisiae deletion strains, locus YPR119W, strain clb2, stronger effect = lower value 0.928 | S. cerevisiae deletion strains, locus YPR163C, strain tif3, stronger effect = lower value 0.908
